Reference: PubChem BioAssay AID833 (The Scripps Research Institute Molecular Screening Center, 2007)
About 80 (0.5%) of roughly 16,000 compounds were called active. The sample holds actives, similar compounds and a random draw of the others, so the mix is not that of the screen. Cut-off read from the data, not from the text of the source: active = activation above about 15%; inactive = the rest.

Each compound was assayed against Galanin receptor type 2 (Rattus norvegicus) (UniProt O08726) (assay: agonists of rat galanin receptor 2 (GALR2) (AID 833)). Conditions: cell-based GALR2 agonist screen; at 10 µM; stronger effect = higher value.
Chain of Galanin receptor type 2 (Rattus norvegicus) (O08726 whole entry, looked up): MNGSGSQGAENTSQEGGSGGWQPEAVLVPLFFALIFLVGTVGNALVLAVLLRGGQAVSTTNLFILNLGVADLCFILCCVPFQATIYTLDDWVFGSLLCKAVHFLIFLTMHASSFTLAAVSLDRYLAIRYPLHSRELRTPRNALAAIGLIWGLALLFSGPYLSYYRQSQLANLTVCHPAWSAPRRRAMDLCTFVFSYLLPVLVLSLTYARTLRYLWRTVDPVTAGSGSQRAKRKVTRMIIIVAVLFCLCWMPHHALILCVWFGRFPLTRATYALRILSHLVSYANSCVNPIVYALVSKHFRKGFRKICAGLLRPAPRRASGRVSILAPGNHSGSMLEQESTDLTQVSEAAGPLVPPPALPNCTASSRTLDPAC

activation, active:
N#Cc1ccc(-c2csc(COc3ccccc3Cl)n2)cc1 34%
O=c1oc2c3ccccc3c3oc(=O)sc3c2s1 16.7%

activation, inactive:
CO/N=C1\C(=O)N(C)c2ccccc21 -3.65%
CCOC(=O)CCC(=O)OC(C(=O)c1ccccc1)c1ccccc1 (stereo unspecified) -6.88%
COc1ccc(OC)c(CNC(=O)Cc2cccs2)c1 -4.76%
COc1ccc(CCNC(=O)c2ccccc2-c2ccccc2C(=O)O)cc1OC -7.28%
O=C(NCc1cccnc1)Nc1cccc(NC(=O)NCc2cccnc2)c1F -10%
COC(=O)C1=C(c2ccccc2)C(c2ccccc2)=C(C(=O)OC)C1=O -1.25%
CS(=O)(=O)Nc1ccc(/C(N)=N/OC(=O)c2cccs2)cc1 -5.51%
NNC(=O)c1csc(COc2ccc(C3SCCS3)cc2)n1 -7.31%
CC(C)N(C(=O)c1ccc(-c2ccccc2F)cc1)C(C)C -5.45%
O=C1C2C3C=CC(O3)C2C(=O)N1OCc1ccc(OC(F)(F)F)cc1 (stereo unspecified) -2.8%
CCOC(=O)C(=CNc1ccc2n[nH]nc2c1)C(=O)OCC -1.04%
CN(C)C(=O)Nc1ccc(C(C)(C)C)cc1 -6.41%
O=S(=O)(Cc1nnc(-c2cc(Cl)cc(Cl)c2)o1)c1ccc(Cl)cc1 -1.76%
COc1cccc(/C=C2\SC(=S)C(N)C2=O)c1OC (stereo unspecified) -1.21%
O=C(NC1Cc2ccccc2C1)c1nnc(-c2ccccc2)o1 -5.35%
Cc1c(S(=O)(=O)N2CCOCC2)ccc(Cl)c1F -9.66%
NS(=O)(=O)c1cc(C(F)(F)F)cc(C(F)(F)F)c1 -4.46%
NNC(=O)CC1C(=O)NCCN1Cc1c(Cl)cccc1Cl (stereo unspecified) -5.38%
CC(C)[C@H]1COC(c2cccc(C3=N[C@@H](C(C)C)CO3)n2)=N1 -5.78%
Cc1ccc(SCC(=O)Nc2ccc(F)cc2F)cc1 -5.06%
O=C(Nc1ccc(C(F)(F)F)cc1)Nc1ccccc1C(=O)O -8.04%
O=C(CSc1c(F)c(F)c(C(=O)O)c(F)c1F)Nc1cccc(C(F)(F)F)c1 -5.69%
Cc1onc(-c2ccccc2)c1CNS(=O)(=O)c1ccc2c(c1)OCCN2C -3.66%
CSc1nsc(SC)c1C(=O)NC(=O)NNc1ccc(F)c(Cl)c1 -2.68%
Cc1oc(-c2ccc(Cl)cc2)cc1C(=O)O/N=C(\N)Cc1nc2cccnc2n1C1CC1 -4.62%
CCOC(=O)c1cc(Sc2ccccc2N)cc(C(=O)OCC)n1 -3.83%
Cc1c(CC(=O)Oc2ccc([N+](=O)[O-])cc2)sc2ccc(Cl)cc12 -2.58%
O=C(O)c1ccccc1N/C=C/[N+](=O)[O-] -3.26%
CSc1n[nH]c(=O)n1-c1cccc(C(F)(F)F)c1 -7.62%
N/N=c1/nc2sccn2c2ncccc12 -4.92%
CCOC(=O)Cn1cc(Cl)ccc1=O -2.49%
O=S(=O)(c1ccc(Cl)c(Cl)c1)N1CCc2c([nH]c3ccccc23)C1C(F)(F)F (stereo unspecified) -11.8%
CCOC(=O)C(=CNc1nc(-c2ccc(Cl)cc2)cs1)C(=O)OCC -6.21%
N/C(=N\OC(=O)c1ccc([N+](=O)[O-])o1)c1ccc(OCc2ccc(Cl)cc2)c(Cl)c1 -4.76%
COc1ccc2c(c1)CCCC2=Nc1ccccc1C(F)(F)F -6.48%
COC(=O)c1ccc(/C=C2\C(=O)Nc3ccccc32)n1-c1ccc(F)cc1 2.14%
N#CC1(C#N)C(c2ccc(Cl)c(Cl)c2)C1(C#N)C#N -8.55%
CSc1sc(C(=O)NC2CC2)c(-c2ccc(Cl)cc2)c1C#N -8.05%
Cc1c(NC(=S)Nc2ccccc2)c(=O)n(-c2ccccc2)n1C -1.67%
O=C(Nn1cnnc1)c1ccc([N+](=O)[O-])cc1 -2.79%
O=C(NC(=O)c1ccno1)Nc1ccccc1Cl -3.51%
Cc1cc(CNC(=O)c2cc(C)n(C)n2)no1 4.72%
Cc1ccc(N(C)NC(=O)Nc2ccc(Cl)cc2)nn1 -6.34%
CCOC(=O)Cc1nnc(-c2ccc(Cl)cc2)o1 -7.97%
O=c1[nH]c2c(=O)[nH]c(=S)[nH]c2nc1/C=C(\O)c1ccccc1 -5.76%
O=C(c1cnn(-c2ccc(Cl)cc2)n1)c1cccs1 -6.45%
N#CC(c1cc2ccccc2cn1)c1ccc2c(c1[N+](=O)[O-])C(=O)c1ccccc1C2=O (stereo unspecified) -8.33%
Cc1ccc(OC(=O)c2cccc([N+](=O)[O-])c2)c(Br)c1 1.69%
N/C(=N\OC(=O)c1ccc(Cl)cc1)c1cccc(CS(=O)(=O)c2ccccn2)c1 -8.52%
Oc1[nH]c2ccc(F)cc2c1N=NC(=S)NC1CC2C=CC1C2 (stereo unspecified) -9.63%
Cc1onc(-c2ccccc2Cl)c1NC(=O)N1c2ccc(F)cc2CCC1C (stereo unspecified) -4.64%
Cc1cc(Cl)ccc1NC(=S)NNC(=S)Nc1ccc(F)cc1 -1.79%
CCCN(CCC)S(=O)(=O)c1ccc(C(=O)N2CC3CCC(CC3)C2)cc1 -5.35%
c1ccc(CN2CCN(Cn3nnc4ccccc43)CC2)cc1 -4.65%
O=S(=O)(O)Oc1c[nH]c2ccccc12 -7.29%
CN(NS(=O)(=O)c1ccc(C(F)(F)F)cc1)c1cnn(C)c(=O)c1Cl -5.39%
CN(C)/C=C/C(=O)c1cc(C(C)(C)C)cc(C(C)(C)C)c1O -4.8%
CS(=O)(=O)c1csc(C(=O)NCc2cccnc2)c1Cl -6.55%
FC(F)(F)c1cccc(NC(=S)NNc2nccc(C(F)(F)F)n2)c1 -8.08%
Cc1nn2c(=O)c3c4c(sc3nc2[nH]c1=O)CCCC4 0.66%
Cc1cc(C)nc(N/C=C(\C#N)S(=O)(=O)c2ccc(Cl)cc2)n1 -7.71%
Cc1cc(-c2nc(C(=O)NN3CCCCC3)cs2)no1 -7.49%
CS(=O)(=O)/N=C(\N)c1ccncc1 -6.47%
COc1cc(C=C(C#N)C#N)cc(OC(C)=O)c1OC(C)=O -8.12%
CCOc1ccc(C(N)=O)c(SCC(=O)O)c1 -10.1%
O=C(O)CC(CC(=O)Nc1cc(C(F)(F)F)ccc1N1CCOCC1)c1ccccc1 (stereo unspecified) -5.13%
c1ccc2c(c1)NC(C1Nc3ccccc3O1)O2 (stereo unspecified) -4.99%
O=S(=O)(Oc1ccc(Cl)c(Cl)c1)c1c(Cl)sc(Cl)c1Br -7.23%
O=C1C=C(c2ccccc2)CN(C2CCCCC2)C1=O -2.8%
COC(=O)c1ccsc1NC(C)=O -5.28%
CN(C)CCC(O)c1ccc2c(c1)OCCCCO2 (stereo unspecified) -8.25%
Cc1nnsc1-c1nnc(SCC(=O)c2ccc3c(c2)OCO3)n1C1CC1 -3.99%
Cc1[nH]c2ccccc2c1Sc1ccc(Cl)cc1 -8.87%
O=C1C=C(SCC(=O)c2ccccc2)SC(c2ccc(Cl)cc2)C1 (stereo unspecified) 6.17%
Cc1onc(-c2ccccc2)c1C(=O)Nc1ccc(/C(C#N)=C/c2ccccn2)cc1 -2.22%
CS/C(=N\S(=O)(=O)c1ccccc1)NNc1ccccc1 -3.17%
O=C(NCCO)NCCSc1ccc(F)cc1 -4.7%
COc1cc(CCN=Cc2ccccc2O)c([N+](=O)[O-])cc1OC -0.09%
CC1CC(NC(=O)/C(C#N)=C/c2ccc[nH]2)CC(C)(C)C1 (stereo unspecified) -10.3%
Cc1onc(-c2ccccc2)c1CNS(=O)(=O)c1ccc(-c2ccccn2)s1 -9.42%
Cc1cccc(-c2noc(NC(=O)O/N=C/c3ccccc3)n2)c1 -3.45%
Cc1cc(S(=O)(=O)O/N=C(\N)c2snnc2C)cc(C)c1F -5.04%
COc1cc(NC(=O)c2ncc(C(F)(F)F)cc2Cl)c(C(=O)O)cc1OC -7.07%
COC(=O)c1sc(S(C)=O)c(-c2ccon2)c1C (stereo unspecified) -6.07%
O=S(=O)(O)c1ncccn1 -6.4%
CCOC(=O)C/C(N)=C(\C#N)C(=O)OCC -2.73%
CSc1sc(C(=O)Nc2cccc(C(F)(F)F)c2)cc1S(=O)(=O)C(C)C -6.93%
Cc1cc(S(=O)(=O)Oc2ccc(OCc3ccccc3)cc2)c(C)cc1Cl -2.88%
Cc1onc(C(=O)NN)c1-c1csc(COc2ccccc2)n1 -4.77%
N#Cc1nc(-c2ccccc2)c(-c2ccccc2)nc1C#N 3.73%
c1ccc2c(-c3csc(-c4ccc5c(c4)OCCO5)n3)csc2c1 -9.38%
N#CC(C#N)=CNc1c(F)cccc1Cl -9.67%
CC(C)(C)NC(=O)[C@@H]1C[C@@H]2CCCC[C@@H]2CN1C(=O)c1ccno1 -7.29%
O=[N+]([O-])c1ccc(-c2ccc(I)cc2)cc1 -5.42%
N/C(=N\OC(=O)Nc1ccccc1)c1ccc(Oc2c(Cl)cncc2Cl)cc1 -6.45%
COC(=O)c1noc(C)c1-c1ccnn1C(=O)c1ccc(Cl)cc1 -1.59%
COC(=O)c1ccc(S(=O)(=O)NNC(=O)c2cn3cc(C(F)(F)F)cc(Cl)c3n2)n1C -7.71%
CNC(=S)NNC(=O)CSc1cccs1 -6.57%
Cc1noc(C)c1S(=O)(=O)Nc1cc(C(F)(F)F)ccc1N1CCOCC1 -7.12%
